# CSC inhib = cancer stem cell inhibition | cancer stem cell-like cells viability, luminescence | inhibition, % at 7.5 µM | 300,000 compounds, 1.1% hits | AID 2717; in the data active = inhibition above about 75%; tested in HMLE shEcad cells
# Calb FLC = affects C. albicans growth with fluconazole; AID 1979; growth inhibition, % (concentration not given with the values); C. albicans CaCi-2 (fluconazole-resistant clinical isolate) + fluconazole, Alamar Blue growth, 48 h; 300,000 compounds, 0.57% hits;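 active = growth inhibition above about 58% in most replicates, limit read from the data, passing the limit was not always enough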;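 also: all wells also contain fluconazole at 8 µg/ml as a sub-toxic cotreatment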
# MPTP block = blocks calcium-induced mitochondrial swelling. 360,000 compounds, 1.4% hits. inhibition, % at 10 µM. isolated mouse mitochondria, Ca2+ swelling absorbance, 30 min. AID 602449;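 active = inhibition of 50% or more, scaled per plate between neutral and stimulator controls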
# SKKanGAS inh = blocks kanamycin growth of S. pyogenes SKKanGAS strain. BacTiter-Glo, 6 h. inhibition, % at 7.5 µM. 300,000 compounds, 1.3% hits;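 active = mean replicate score, as percent of positive control median, at least 50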;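 also: strain carries kanamycin resistance gene driven by streptokinase promoter and grows in 40 µg/ml kanamycin; loss of luminescence reflects streptokinase promoter inhibition or plain growth inhibition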
# Beta cell apopt = blocks beta cell apoptosis; INS-1E cytokine-induced death, ATP luminescence, 48 h; percent of positive-control rescue, neutral wells zero; protection from apoptosis, % (concentration not given with the values); 300,000 compounds, 0.8% hits; AID 435005;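 active = Every replicate reaches about 75%, or at least half do and their mean reaches it too, limit read from the data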;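 also: higher means more ATP so stronger rescue from cytokine killing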
# Mdm2-MdmX inh = human Mdm2/MdmX binding inhibition; AID 485346; inhibition, % at 8 µM; SaOS-2 split-luciferase Mdm2/MdmX complementation, luminescence; 330,000 compounds, 3% hits; O15151+Q00987;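 active = inhibition of at least 50% at 8 µM in the primary screen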
# Mdm2 MdmX conf = human Mdm2/MdmX binding inhibition, confirmed; luminescent assay; inhibition, % at 8 µM; shares compounds with Mdm2-MdmX inh; 10,000 compounds, 55% hits; in the data active = inhibition above about 40%
# Full FLuc ctr = full-length luciferase inhibition in Mdm2/MdmX counter-screen; shares compounds with Mdm2-MdmX inh; SaOS-2 full-length luciferase counterscreen, luminescence; 6,200 compounds, 77% hits; inhibition, % at 8 µM;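 active = mean inhibition at 8 µM reaching about 37%, which flags the compound as non-specific, limit read from the data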;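 also: p53-null SaOS-2 cells with luciferase driven by a doxycycline-inducible promoter; compound on cells about two nights before reading with doxycycline added after day one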
# A number is an active result; . = inactive; / = no result given. In the library only some 5.4% were active in any assay of this set; here they are far more common.
SMILES,CSC inhib,Calb FLC,MPTP block,SKKanGAS inh,Beta cell apopt,Mdm2-MdmX inh,Mdm2 MdmX conf,Full FLuc ctr
Cc1[nH]n(-c2ccccc2)c(=O)c1C(=O)c1ccccc1,.,/,.,.,.,.,/,/
O=C(NC(=S)/C(=C1\CCCCCN1)[N+](=O)[O-])c1ccccc1,.,/,.,/,.,85,79,142
Cc1ccc2cc(C#N)c(NCCNC(=O)C3CCC3)nc2c1C,.,.,.,.,.,.,/,/
COC(=O)c1sc(-c2ccccc2)cc1NC(=O)c1ccc(OC)cc1,.,.,.,.,.,75.5,.,/
CCN1CCN(C(=S)Nc2cccc(C(F)(F)F)c2)CC1,.,.,.,.,.,.,/,/
COc1ccc(CN(C(=O)c2ccc(-c3ccccc3)[nH]2)C(C(=O)NC(C)(C)C)c2ccncc2)cc1 (configuration not stated),.,.,.,.,.,52,.,83
COc1ccc(/C=C/C(=O)Nc2ccccc2C(=O)O)cc1OC,.,/,.,.,/,62,76,131
Cc1ccc(-n2c(SCC(=O)N3CCOCC3)nnc2-c2ccncc2)cc1C,.,.,.,.,.,.,/,/
CCCCN(Cc1cc2ccccc2[nH]c1=O)S(C)(=O)=O,/,.,.,.,.,.,/,/
CCOC(=O)c1cnc(-n2nc(C)cc2C)nc1Nc1ccc(N(C)C)cc1,.,.,.,97,109,71,48,61
N/C(=N\OC(=O)c1ccc2ccccc2c1)c1cccc([N+](=O)[O-])c1,.,.,.,.,.,83.2,.,/
O=C(CCN1C(=O)C2C3CCC(C3)C2C1=O)Nc1ccccc1C(F)(F)F (configuration not stated),.,.,.,.,.,.,/,/
CC(C)N(Cc1nc(-c2ccccc2)no1)C(=O)c1ccc(Br)o1,.,.,.,.,.,.,/,/
COc1ccccc1Nc1nc(NCCO)nc(N)c1[N+](=O)[O-],.,.,.,.,.,62,.,/
COc1ccc(C2c3ccc4ccccc4c3Oc3ncn(CCN4CCOCC4)c(=N)c32)cc1 (configuration not stated),.,101,.,.,/,75,55,53
O=C(Nc1nccs1)c1ccccc1N=Cc1ccccc1,.,.,.,.,.,.,/,/
CCOc1ccc(C(=O)Nc2cc(C)c3c(=O)oc4ccccc4c3n2)cc1,.,.,.,.,.,65,.,/
CN(C)C(=O)COc1ccc2c3c(c(=O)oc2c1)CCCC3,.,.,.,.,/,.,/,/
COc1ccc(Cn2nnnc2C(c2ccccn2)N2CCN(c3cc(Cl)ccc3C)CC2)cc1 (configuration not stated),.,.,.,.,.,.,/,/
COC(=O)c1c(C)cc(O)cc1O,.,.,.,.,.,.,/,/
COc1ccc(C2CN=NC23CCc2ccccc2C3=O)cc1 (configuration not stated),.,.,.,.,.,66,53,89
Cc1cc(C(=O)CCl)c(C)n1CCc1ccccc1,.,.,/,.,.,74.5,43.0,71.4
C=CCOc1c(Cl)cc(C(=S)N2CCCC2)cc1OCC,.,.,.,.,/,58,.,/
N=C1/C(=C\c2ccc(-c3cc(Cl)cc(Cl)c3)o2)C(=O)N=C2SC=C(c3ccccc3)N12,.,.,.,.,.,.,/,/
CCc1cccc(-n2c(SCC(=O)c3c(N)n(C4CC4)c(=O)[nH]c3=O)nnc2N2CCOCC2)c1,/,/,.,/,/,/,/,/
Cc1ccc(NC(=O)CSc2nc3c(c(=O)n(C)c(=O)n3C)n2C)cc1,.,.,.,.,.,.,/,/
O=C1/C(=C\c2c(NCCOCCO)nc3ccccn3c2=O)SC(=S)N1Cc1ccco1,/,.,.,.,/,53.6,.,/
CN1CCC(NCCC(c2ccc(F)cc2)c2ccc(Cl)cc2)CC1 (configuration not stated),.,.,.,.,.,100,98,59
CCCCCc1cc(=O)oc2c(C(CCN3CCCC(C)C3)c3ccc4c(c3)OCO4)c(OC)cc(OC)c12 (configuration not stated),108.0,.,.,.,.,78.6,.,65.7
